RGS4-Gao reg – human RGS4-Galphao interaction regulation; 220,000 compounds, 0.33% hits; P09471; AID 1415; Multiplexed bead flow cytometry, RGS4-Galphao binding; actives lie on both sides; binding response (% of control), % at 10 µM; in the data active = binding response below about 49% or above about 150%; inactive = in between;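 note: fluorescent Galphao activated with aluminum fluoride binding bead-coupled RGS4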
Target sequence (P09471 whole entry, looked up): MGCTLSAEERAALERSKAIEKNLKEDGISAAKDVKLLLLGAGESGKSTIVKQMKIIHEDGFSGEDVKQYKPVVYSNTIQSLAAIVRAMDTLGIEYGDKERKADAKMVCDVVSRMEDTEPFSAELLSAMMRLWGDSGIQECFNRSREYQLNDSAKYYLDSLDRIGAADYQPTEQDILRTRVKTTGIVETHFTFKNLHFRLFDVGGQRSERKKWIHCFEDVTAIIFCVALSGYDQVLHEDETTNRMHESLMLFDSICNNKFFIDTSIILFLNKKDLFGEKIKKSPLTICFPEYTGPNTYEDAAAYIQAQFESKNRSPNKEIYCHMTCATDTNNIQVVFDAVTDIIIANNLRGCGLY
RGS16-Gao HTS – modulates binding between human RGS16 and Galphao; binding response (% of control), % at 10 µM; 220,000 compounds, 0.38% hits; O15492+P09471; bead-based flow cytometry RGS16-Galphao binding, fluorescence; actives lie on both sides; call rule not given here;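 note: Galphao activated by GDP with aluminum fluoride before binding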
Target sequence (O15492 whole entry, looked up): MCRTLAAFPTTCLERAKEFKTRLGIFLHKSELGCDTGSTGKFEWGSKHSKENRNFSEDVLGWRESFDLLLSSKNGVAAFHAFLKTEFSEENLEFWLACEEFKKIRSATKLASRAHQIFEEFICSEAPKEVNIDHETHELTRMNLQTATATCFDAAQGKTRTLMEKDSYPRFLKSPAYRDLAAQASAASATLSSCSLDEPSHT
Target sequence (P09471 whole entry, looked up): as the sequence (P09471 whole entry, looked up) above
RGS7-Gao reg – modulates binding of RGS7 to human Galphao | AID 1439 | 220,000 compounds, 0.35% hits | Multiplexed bead flow cytometry; actives lie on both sides | P09471 | binding response (% of control), % at 10 µM; in the data active = binding response below about 49% or above about 150%; inconclusive = no clear call, values can overlap the other calls; inactive = in between;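 note: fluorescent Galphao held in activated GDP-AlF4 state binding bead-coupled RGS7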
GSH fluor – compound fluoresces at 488/530 nm on GSH beads; GSH beads flow cytometry, compound fluorescence 488/530 nm; hits give high values; fluorescence (KMESF) at 10 µM; 190,000 compounds, 0.25% hits; AID 1776; in the data active = fluorescence above about 89;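 note: glutathione beads carrying GST-tagged Bcl family fusion proteins plus one bare bead set; values are compound well signal with DMSO vehicle wells as background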
RGS8-Gao reg – human RGS8-Galphao interaction regulation | multiplexed bead flow cytometry, RGS8-Galphao binding; actives lie on both sides | response (percent of control binding), % at 10 µM | 220,000 compounds, 0.34% hits; in the data active = response below about 60% or above about 140%; inactive = in between;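 note: Galphao activated as the GDP aluminium fluoride complex binding bead-coupled RGS8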
Avidin fluor – compound fluoresces at 488/530 nm on avidin beads. fluorescence (KMESF) at 10 µM. 220,000 compounds, 0.38% hits. compound fluorescence 488/530 nm, flow cytometry; hits give high values; in the data active = fluorescence above about 47
Starred values were filed as active, the others as inactive; ! = not confirmed by another sample. This is a sample that favours compounds with a hit; in the whole collection about 1.2% have one here.

What do the screens show for `O=C(O)/C=C/C(=O)N(Cc1ccc2c(c1)OCO2)C1CC(=O)N(CCc2ccccc2)C1=O` (centres undefined)?
RGS4-Gao reg: 103.3; RGS16-Gao HTS: 101.6; RGS7-Gao reg: 96.8; GSH fluor: 26; RGS8-Gao reg: 102.4; Avidin fluor: 10

What do the screens show for `COC(=O)CSc1nnc(SCc2ccc(OC)cc2)s1`?
RGS4-Gao reg: 100.4; RGS16-Gao HTS: 102.2; RGS7-Gao reg: 103.6; GSH fluor: 26; RGS8-Gao reg: 99.9; Avidin fluor: 50*

Results for COc1ccc(NC2=Nc3cccc4cccc2c34)cc1 ?
RGS4-Gao reg: 99.2; RGS16-Gao HTS: 101.8; RGS7-Gao reg: 98.4; GSH fluor: 9; RGS8-Gao reg: 100.9; Avidin fluor: 14

What do the screens show for `O=C(N/C=C/n1cnc2cc(C(F)(F)F)ccc21)c1ccccc1`?
RGS4-Gao reg: 101.0; RGS16-Gao HTS: 99.5; RGS7-Gao reg: 97.9; GSH fluor: 12; RGS8-Gao reg: 98.3; Avidin fluor: 12

How did Cc1cc(C)n2c(SCCC(C)C)nnc2n1 do in these assays?
RGS4-Gao reg: 110.8; RGS16-Gao HTS: 119.2; RGS7-Gao reg: 107.1; GSH fluor: 255*; RGS8-Gao reg: 110.1; Avidin fluor: 9

How did O=C(Nc1ccccn1)C(=O)N1CCCCC1 do in these assays?
RGS4-Gao reg: 88.6; RGS16-Gao HTS: 58.7; RGS7-Gao reg: 94.4; GSH fluor: 96*; RGS8-Gao reg: 87.4; Avidin fluor: 5

What do the screens show for `Cc1ccc(NC(=O)/C(C#N)=C(\N)C(Cl)(Cl)Cl)nc1`?
RGS4-Gao reg: 85.2; RGS16-Gao HTS: 84.8; RGS7-Gao reg: 92.5; GSH fluor: 10; RGS8-Gao reg: 93.6; Avidin fluor: 9

What do the screens show for `CCOC(=O)c1cn(CC2CC2)c2cc(F)c(F)cc2c1=O`?
RGS4-Gao reg: 109.5; RGS16-Gao HTS: 111.7; RGS7-Gao reg: 148.0; GSH fluor: 26; RGS8-Gao reg: 102.3; Avidin fluor: 54*

Results for Cc1cc(Nc2nn(C)c(N)c2C#N)ccc1F ?
RGS4-Gao reg: 101.1; RGS16-Gao HTS: 96.8; RGS7-Gao reg: 102.3; GSH fluor: 18; RGS8-Gao reg: 101.8; Avidin fluor: 8

Results for CCCNc1[nH]c(=O)n(C)c(=O)c1N=O ?
RGS4-Gao reg: 100.4; RGS16-Gao HTS: 103.9; RGS7-Gao reg: 109.3; GSH fluor: 8; RGS8-Gao reg: 101.9; Avidin fluor: 69*

How did Cc1ccccc1Cc1ccc(Cl)nn1 do in these assays?
RGS4-Gao reg: 98.5; RGS16-Gao HTS: 96.0; RGS7-Gao reg: inconclusive; GSH fluor: 10; RGS8-Gao reg: 98.5; Avidin fluor: 11

What do the screens show for `C=CCn1c(=N)c(C#N)cc2c(=O)n3ccccc3nc21`?
RGS4-Gao reg: 103.5; RGS16-Gao HTS: 102.8; RGS7-Gao reg: 99.2; GSH fluor: 104*; RGS8-Gao reg: 102.7; Avidin fluor: 7

How did O=S(=O)(c1ccc(F)cc1)N1CCN(Cc2ccccn2)CC1 do in these assays?
RGS4-Gao reg: 105.7; RGS16-Gao HTS: 223.5; RGS7-Gao reg: 104.9; GSH fluor: 9; RGS8-Gao reg: 131.3; Avidin fluor: 6

Results for NNC(=O)/C(=C/c1cccs1)NC(=O)c1ccccc1Cl ?
RGS4-Gao reg: 98.3; RGS16-Gao HTS: 102.0; RGS7-Gao reg: 98.6; GSH fluor: 25; RGS8-Gao reg: 100.7; Avidin fluor: 12

What do the screens show for `NCCSc1c(-c2ccccc2)[nH]c2ccccc12`?
RGS4-Gao reg: 5.5*; RGS16-Gao HTS: -3.3*; RGS7-Gao reg: -8.4*; GSH fluor: 17; RGS8-Gao reg: 12.5*; Avidin fluor: -1

How did CCOc1ccc(NC(=S)Nc2ccc(OC(F)(F)F)cc2)cc1 do in these assays?
RGS4-Gao reg: 98.1; RGS16-Gao HTS: 99.9; RGS7-Gao reg: 98.2; GSH fluor: 146*; RGS8-Gao reg: 100.9; Avidin fluor: 5

Results for O=C(C(Cc1ccccc1)n1cccc1)N1CCCCC1 (centres undefined) ?
RGS4-Gao reg: 101.8; RGS16-Gao HTS: 101.8; RGS7-Gao reg: 100.1; GSH fluor: 24; RGS8-Gao reg: 100.7; Avidin fluor: 6

What do the screens show for `Cc1noc(C)c1C(=O)N1CCN(CCc2ccccc2)CC1`?
RGS4-Gao reg: 103.7; RGS16-Gao HTS: 103.3; RGS7-Gao reg: 102.1; GSH fluor: 46; RGS8-Gao reg: 98.9; Avidin fluor: 9

What do the screens show for `CCOC(=O)C1(Cc2cccc(OC)c2)CCN(CC2CC=CCC2)CC1` (centres undefined)?
RGS4-Gao reg: 100.8; RGS16-Gao HTS: 101.3; RGS7-Gao reg: 99.2; GSH fluor: 24; RGS8-Gao reg: 100.8; Avidin fluor: 9

Results for COc1c(N2CCN(C(=S)NCc3ccccc3)C(C)C2)c(F)cc2c(=O)c(C(=O)O)cn(C3CC3)c12 (centres undefined) ?
RGS4-Gao reg: 104.7; RGS16-Gao HTS: 102.5; RGS7-Gao reg: 110.2; GSH fluor: 35; RGS8-Gao reg: 103.2; Avidin fluor: 55*

Results for CCCCS(=O)(=O)C1CCS(=O)(=O)C1 (centres undefined) ?
RGS4-Gao reg: 93.6; RGS16-Gao HTS: 96.9; RGS7-Gao reg: 95.9; GSH fluor: 10; RGS8-Gao reg: 100.1; Avidin fluor: 20

How did O=C(CC1C(=O)NCCN1Cc1c(F)cccc1Cl)NCCCn1cccn1 (centres undefined) do in these assays?
RGS4-Gao reg: 108.7; RGS16-Gao HTS: 107.8; RGS7-Gao reg: inconclusive; RGS8-Gao reg: 104.6; Avidin fluor: 7

What do the screens show for `CCC(C)NC(=O)C1c2cc(OC)c(OC)cc2C(=O)N(C)C1c1cccs1` (centres undefined)?
RGS4-Gao reg: 106.1; RGS16-Gao HTS: 103.8; RGS7-Gao reg: 115.5; GSH fluor: 22; RGS8-Gao reg: 100.1; Avidin fluor: 67*

Results for Cc1nc(C)c(C(=O)NNC(=O)Nc2ccc(Cl)cc2)s1 ?
RGS4-Gao reg: 79.4; RGS16-Gao HTS: 73.0; RGS7-Gao reg: inconclusive; RGS8-Gao reg: 89.3; Avidin fluor: 14

How did COc1ccc(CCNC(=O)CC2COc3ccccc3O2)cc1OC (centres undefined) do in these assays?
RGS4-Gao reg: 101.4; RGS16-Gao HTS: 102.2; RGS7-Gao reg: 106.7; GSH fluor: 26; RGS8-Gao reg: 100.3; Avidin fluor: 48*

What do the screens show for `Nn1cc(-c2ccccc2)nc1SCC(=O)Nc1ccc(S(N)(=O)=O)cc1`?
RGS4-Gao reg: 102.2; RGS16-Gao HTS: 107.7; RGS7-Gao reg: inconclusive; RGS8-Gao reg: 104.3; Avidin fluor: 4

How did Cc1cc(C(=O)N/N=C/C(Cl)=C/c2ccccc2)c(C)o1 do in these assays?
RGS4-Gao reg: 102.2; RGS16-Gao HTS: 102.2; RGS7-Gao reg: inconclusive; RGS8-Gao reg: 100.1; Avidin fluor: 8

Screens (PubChem BioAssay)
